An excerpt weighted towards active compounds, which were near 11% of everything screened.
PNC assembly inh – inhibitors of perinucleolar compartment assembly | PC3M PTB-GFP, PNC prevalence imaging, 16 h; stronger effect = lower value | activity change (PNC), negative = inhibition, % at 10 µM | 3.1% of 140,000 active;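 active means readout at or below -70, meaning at least 70% loss of cells showing the perinucleolar compartment, a nuclear body marking cancer cells; inconclusive means readout between -30 and a set limit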
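Compounds are pinned in duplicate onto adhered PC3M cells stably expressing GFP-tagged PTB and incubated 16 h at 37 C. Cells are then fixed, nuclei stained with Hoechst, and PNC-positive cells counted.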
ALDH1A1 inh – ALDH1A1 (human) enzyme inhibition; P00352; Purified ALDH1A1, NADH fluorescence, propionaldehyde substrate; Potency, µM (titrated, usually from 75.3 µM), hits mostly inhibitors; 7.3% of 220,000 active; AID 1030
HPGD block – blocks human HPGD enzyme activity. purified HPGD, NADH fluorescence kinetic, PGE2 substrate. Potency, µM, actives largely listed as inhibitors. 4.3% of 150,000 active. AID 894
Target sequence (P15428 whole entry, looked up): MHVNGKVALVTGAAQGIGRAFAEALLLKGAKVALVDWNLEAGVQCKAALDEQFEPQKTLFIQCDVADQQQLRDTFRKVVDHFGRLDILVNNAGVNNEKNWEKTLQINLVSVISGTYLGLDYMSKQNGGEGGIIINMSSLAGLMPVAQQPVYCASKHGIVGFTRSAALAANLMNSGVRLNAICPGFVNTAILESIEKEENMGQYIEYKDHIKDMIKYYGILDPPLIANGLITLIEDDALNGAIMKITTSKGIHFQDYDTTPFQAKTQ
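NADH formation kinetics: reaction with 30 uM PGE2 and 1 mM NAD+ (final), 20 nM enzyme, Tris-HCl pH 8 with Tween 20, after 15 min compound preincubation at room temperature. Fluorescence change, last versus first of five reads.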
Each line names hits and unclear results; the compound was inactive in the other large screens. Unless noted, the call rests on the fitted dose curve; in most records, active means well fitted inhibition curve with a large enough effect (not every such curve was filed as active); inconclusive means small, poorly fitted or top-dose-only effect, or another doubt; inactive means no such curve, though single readings can be large or run the other way.

COc1cc(-c2ccccc2)nc2ccccc12	HPGD block 28µM
Cc1nc2c(C)cccc2cc1C(=O)N/N=C/c1ccc(N(C)C)cc1	ALDH1A1 inh 11µM
Cc1ccc(S(=O)(=O)N2CCN(C(C)CC(=O)O)CC2)cc1 (centres undefined)	none (no result: PNC assembly inh, HPGD block)
COc1ccc(CCNC(=O)c2c(-c3ccccc3)noc2C)cc1OC	PNC assembly inh inconclusive
N#CCCn1cc(/C=N/NC(=O)c2ccncc2)c(-c2ccccc2)n1	PNC assembly inh -83.5
N#Cc1c(-c2ccccc2)nc(-c2ccccc2)[nH]c1=O	PNC assembly inh inconclusive, ALDH1A1 inh inconclusive, HPGD block 2µM
CC/C=C\C[C@H]1C(=O)CC[C@@H]1CC(=O)O	none (no result: PNC assembly inh)
COC(=O)Cn1c(CN2CCC(Cc3ccccc3)CC2)nc2c1c(=O)n(C)c(=O)n2C	ALDH1A1 inh inconclusive
Cc1ccc(-c2nc3cccnc3s2)cc1NS(=O)(=O)c1ccc2c(c1)OCCO2	PNC assembly inh -108.4, ALDH1A1 inh inconclusive, HPGD block inconclusive
COc1cc2cc(CN(Cc3nnnn3C3CCCC3)C3CCCC3)c(=O)[nH]c2cc1OC	PNC assembly inh inconclusive
Cc1ccc(S(=O)(=O)Nc2ccc(C(=O)OCC(=O)N(CCC#N)c3ccccc3)cc2)cc1C	PNC assembly inh -86.9
Cc1nc(C)c(C(=O)N/N=C/c2cn(C)c3ccccc23)s1	none
O=c1[nH]c(-c2cccnc2)nc2ccccc12	PNC assembly inh inconclusive, HPGD block 18µM
N#Cc1ccc(CN2CCCC3(CCNCC3)C2)cc1	none (no result: PNC assembly inh)
CCn1c2ccccc2c2cc(N=C3SC(CC(=O)Nc4ccccc4OC)C(=O)N3CCOC)ccc21 (centres undefined)	PNC assembly inh -98
COc1cc(OC)cc(C(=O)NNC(=O)CCc2ccccc2)c1	none (no result: PNC assembly inh, HPGD block)
CC(NC(=O)COC(=O)CC(c1ccccc1)c1ccccc1)c1ccccc1 (centres undefined)	none
O=C(/C=C/c1ccccc1)n1cnnc1SC/C=C/c1ccccc1	HPGD block 14.1µM
CN1CCN(Cc2nc3ccccc3c(=O)n2CC#N)CC1	none (no result: PNC assembly inh, HPGD block)
COc1ccc2cnn(-c3ccc(OC(F)(F)F)cc3)c(=O)c2c1OC	none (no result: PNC assembly inh, HPGD block)
CC(C)C1S/C(=N/N=C/c2ccco2)NC1=O (centres undefined)	HPGD block 12.6µM (no result: ALDH1A1 inh)
O=C(C[N+]1(CC#Cc2ccccc2)CCOCC1)c1ccccc1	ALDH1A1 inh 4.47µM (no result: PNC assembly inh, HPGD block)
O=[N+]([O-])c1cccc(/C=C/c2nc3ccc([N+](=O)[O-])cc3[nH]2)c1	none
CCc1ccc(OCC(=O)Nc2ncn[nH]2)cc1	none (no result: PNC assembly inh, HPGD block)
CCOC(=O)C1CCN(C(=O)c2ccccc2NS(=O)(=O)c2ccc(F)cc2)CC1	PNC assembly inh inconclusive
CCC(=O)c1ccc(OCC(=O)O)cc1	none
O=C(Nc1ccc(F)cc1)NC1CCN(Cc2nnnn2Cc2ccco2)CC1	ALDH1A1 inh 18µM
C=CCc1ccccc1OC[C@H](O)CNC(C)C	none (no result: PNC assembly inh)
O=C(NC1CC2CCC(C1)N2Cc1nnnn1Cc1ccco1)NC12CC3CC(CC(C3)C1)C2 (centres undefined)	ALDH1A1 inh 7.9µM
CCCCOC(C)n1cc(F)c(=O)[nH]c1=O (centres undefined)	none
Cc1ccc2c(c1)C(=O)C(=O)N2CC(=O)OC(C)C	ALDH1A1 inh 0.0794µM
Cc1nc2sccn2c(=O)c1Br	none
Cc1nc(SCC(=O)NCCc2ccccc2)nc(C)c1C	PNC assembly inh inconclusive
COc1ccc(CNC(=O)C(c2ccco2)N(C(=O)Cc2cccs2)c2cccnc2)cc1 (centres undefined)	none (no result: PNC assembly inh, HPGD block)
Cc1ccc(N2C(=O)[C@@H]3[C@H](C2=O)C2c4ccccc4C=CN2[C@@H]3C(=O)c2ccco2)cc1 (some centres undefined)	ALDH1A1 inh 4.47µM, HPGD block 31.6µM
Cc1cc(C(F)F)n2ncc(C(=O)N3CCCCC3)c2n1	HPGD block 11.2µM
Nc1ccc(S(=O)(=O)Nc2ccccn2)cc1	none
Cc1cccc(Cn2c(C)nc3c(N)c(C)c(C)cc32)c1	none (no result: PNC assembly inh, HPGD block)
Cc1ccc2nc(C3CCN(CC(=O)Nc4ccc5c(c4)OCCO5)CC3)[nH]c2c1	ALDH1A1 inh 22µM
COc1ccc(-n2ccnc2SCC(=O)NC2CCCC2)c(OC)c1	none (no result: PNC assembly inh, HPGD block)
Cc1cc(S(=O)(=O)n2ccnc2)c(Cl)cc1Cl	none (no result: PNC assembly inh, HPGD block)
CCOC(=O)N1CCN(C(=O)/C=C/c2c(C)nn(-c3ccc(F)cc3)c2Cl)CC1	none (no result: PNC assembly inh, HPGD block)
O=C(COc1ccccc1)Nc1ccc(Cl)cc1Cl	none (no result: PNC assembly inh, HPGD block)
COC(=O)[C@H]1C[C@@H]1[C@H](NS(=O)(=O)c1ccc(-c2ccccc2)cc1)c1ccccc1	none (no result: PNC assembly inh)
CCCC(=O)Nc1ccc(-c2ccc(NC(=O)CCC)cc2)cc1	none
CC(=O)/C(C#N)=C1\NC(=O)C(Cc2ccc(C)c(C)c2)S1 (centres undefined)	PNC assembly inh -108
Cc1ccc(NC(=S)NN(C)c2cc(C)nc(C)n2)cc1	none
COc1ncc2nc(C)c(=O)n(C[C@H]3CCCO3)c2n1	none (no result: PNC assembly inh)
OC(Cn1nnc2ccccc21)Cn1c(C(F)(F)F)nc2ccccc21 (centres undefined)	PNC assembly inh inconclusive, ALDH1A1 inh inconclusive
CCC#CCOCC(=O)Nc1ccccc1	ALDH1A1 inh inconclusive (no result: PNC assembly inh)
CC(C)CC(NC(N)=O)C(=O)NCc1ccccc1Cl (centres undefined)	none (no result: PNC assembly inh, HPGD block)
Cc1c(Cl)cccc1-n1c(SCC(=O)N2CCC(C(=O)O)CC2)nnc1-c1ccncc1	none (no result: PNC assembly inh, HPGD block)
O=c1c(-c2ccnn2-c2cccc(Cl)c2)cnc2n1CCS2	PNC assembly inh -81
CCc1ccc(OC2=NS(=O)(=O)c3ccccc32)cc1	none (no result: PNC assembly inh, HPGD block)
CO[C@@H]1/C=C\CC(=O)N[C@@H](C)C(=O)OC[C@H](NS(=O)(=O)c2ccc(C)cc2)[C@H](C)/C=C\CC(=O)OC[C@H]1C	none (no result: PNC assembly inh, HPGD block)
CCNc1c2c(nc3ccccc13)CC(C)(C)CC2=O	PNC assembly inh inconclusive, ALDH1A1 inh 14.1µM
CC(C)n1cc(/C(N)=N/O)c(=O)n(Cc2ccccc2)c1=O	none (no result: PNC assembly inh, HPGD block)
Cc1c(C(=O)c2ccc(N(C)C)cc2)c2ccccn2c1CCC#N	ALDH1A1 inh 15.8µM (no result: PNC assembly inh, HPGD block)
CC1CN(C(=O)COC(=O)c2ccc(N(C)C)cc2)CC(C)O1 (centres undefined)	none (no result: PNC assembly inh, HPGD block)
COc1ccc(-c2csc3nc(-c4ccccc4)oc(=O)c23)cc1OC	none (no result: PNC assembly inh, HPGD block)
O=[N+]([O-])c1ccc(Oc2cnc3ccccc3n2)cc1	none (no result: PNC assembly inh, HPGD block)
CC(C)=NOc1cc(NC(=O)CCl)cc([N+](=O)[O-])c1	ALDH1A1 inh 0.18µM
